This is an account of results in publication PMC11006913.

Positions count from the first letter of the chain named.

In one assay the target is T1, NKX2-4 (Homo sapiens, UniProt Q9H2Z4 175-261).
T1 sequence: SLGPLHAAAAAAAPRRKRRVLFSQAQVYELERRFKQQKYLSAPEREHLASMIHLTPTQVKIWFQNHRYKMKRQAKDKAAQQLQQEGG
Nature of the assay: PBM; 200 nM protein, PBS. As to conditions: dsDNA, one strand shown.
As to CCACTCAA, the binding signal is 12.5 upbm affinity estimate (log intensity, higher = more binding, comparable within an allelic series).
On to GGTACTTA, for which the binding signal was 12.5 upbm affinity estimate (log intensity, higher = more binding, comparable within an allelic series).
Take AAGTGGCT: the binding signal is 12.4 upbm affinity estimate (log intensity, higher = more binding, comparable within an allelic series).
Consider AAGCACTT, for which the binding signal is 12.4 upbm affinity estimate (log intensity, higher = more binding, comparable within an allelic series).
On to AAGTGGAT, for which the binding signal is 12.3 upbm affinity estimate (log intensity, higher = more binding, comparable within an allelic series).
As for AAGTGGAG, the binding signal is 12.3 upbm affinity estimate (log intensity, higher = more binding, comparable within an allelic series).
Consider AAGTGGTA, for which the binding signal was 12.3 upbm affinity estimate (log intensity, higher = more binding, comparable within an allelic series).
ACCACTTG: the binding signal was 12.5 upbm affinity estimate (log intensity, higher = more binding, comparable within an allelic series).
On the same count and under the same terms, under CCACTTAG stands 12.6 upbm affinity estimate (log intensity, higher = more binding, comparable within an allelic series).
Regarding GGCACTTA, the binding signal was 12.6 upbm affinity estimate (log intensity, higher = more binding, comparable within an allelic series).
The same measure, in the same setting: the same measure for ACTTAAGT: 12.4 upbm affinity estimate (log intensity, higher = more binding, comparable within an allelic series).
In the case of CCACTTAC, the binding signal is 12.4 upbm affinity estimate (log intensity, higher = more binding, comparable within an allelic series).
Still for that read-out and setting: under CACTTAAC stands 12.4 upbm affinity estimate (log intensity, higher = more binding, comparable within an allelic series).
As to AAGTACCC, the binding signal is 12.3 upbm affinity estimate (log intensity, higher = more binding, comparable within an allelic series).
On to TAAGTGTA, for which the binding signal was 12.3 upbm affinity estimate (log intensity, higher = more binding, comparable within an allelic series).
For GCACTTCA, the binding signal was 12.5 upbm affinity estimate (log intensity, higher = more binding, comparable within an allelic series).
For AACACTTA, the binding signal is 12.4 upbm affinity estimate (log intensity, higher = more binding, comparable within an allelic series).
The same measure, in the same setting: the same measure for CACTTATG: 12.5 upbm affinity estimate (log intensity, higher = more binding, comparable within an allelic series); for GTACTTGA: 12.6 upbm affinity estimate (log intensity, higher = more binding, comparable within an allelic series); for CACTTAAG: 12.5 upbm affinity estimate (log intensity, higher = more binding, comparable within an allelic series).

The next assay has as its target T2, NKX2-6 (Homo sapiens, UniProt A6NCS4 118-204, R150C).
T2 sequence: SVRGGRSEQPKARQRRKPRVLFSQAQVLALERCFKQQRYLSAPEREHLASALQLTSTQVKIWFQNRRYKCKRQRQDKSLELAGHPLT
Description: PBM; 200 nM protein, PBS. As to conditions: dsDNA, one strand shown.
For AAGTACTC, the binding signal was 11.8 upbm affinity estimate (log intensity, higher = more binding, comparable within an allelic series).
On the same count and under the same terms, the same measure for CACTTGAC: 11.9 upbm affinity estimate (log intensity, higher = more binding, comparable within an allelic series); for ATTAAGTG: 11.8 upbm affinity estimate (log intensity, higher = more binding, comparable within an allelic series); for AGCACTTA: 12 upbm affinity estimate (log intensity, higher = more binding, comparable within an allelic series).
Regarding ACACTTAA, the binding signal is 12 upbm affinity estimate (log intensity, higher = more binding, comparable within an allelic series).
Still for that read-out and setting: the same measure for AGTACTTA: 12 upbm affinity estimate (log intensity, higher = more binding, comparable within an allelic series); for CACTTAAA: 12 upbm affinity estimate (log intensity, higher = more binding, comparable within an allelic series).
Regarding CAAGTGGC, the binding signal was 11.7 upbm affinity estimate (log intensity, higher = more binding, comparable within an allelic series).
On to GTACTTCA, for which the binding signal is 11.7 upbm affinity estimate (log intensity, higher = more binding, comparable within an allelic series).
Same read-out and setting: under CTCAAGTA stands 11.8 upbm affinity estimate (log intensity, higher = more binding, comparable within an allelic series); under AGTACTTG, 11.6 upbm affinity estimate (log intensity, higher = more binding, comparable within an allelic series).
Regarding ACAAGTGG, the binding signal was 12 upbm affinity estimate (log intensity, higher = more binding, comparable within an allelic series).
Still for that read-out and setting: under CCACTTAA stands 12.3 upbm affinity estimate (log intensity, higher = more binding, comparable within an allelic series); under ATAAGTGG, 12.4 upbm affinity estimate (log intensity, higher = more binding, comparable within an allelic series).
AACCACTT: the binding signal was 12 upbm affinity estimate (log intensity, higher = more binding, comparable within an allelic series).
On to CCACTTGA, for which the binding signal is 12.3 upbm affinity estimate (log intensity, higher = more binding, comparable within an allelic series).
On the same count and under the same terms, the same measure for CACTTATC: 12.1 upbm affinity estimate (log intensity, higher = more binding, comparable within an allelic series); for AAGTACTT: 12.1 upbm affinity estimate (log intensity, higher = more binding, comparable within an allelic series); for ACACTTGA: 12 upbm affinity estimate (log intensity, higher = more binding, comparable within an allelic series).
Take CCCACTTA: the binding signal is 12.2 upbm affinity estimate (log intensity, higher = more binding, comparable within an allelic series).
Same read-out and setting: the same measure for CCACTCAA: 11.8 upbm affinity estimate (log intensity, higher = more binding, comparable within an allelic series); for GGTACTTA: 12 upbm affinity estimate (log intensity, higher = more binding, comparable within an allelic series).
Consider AAGTGGCT, for which the binding signal is 11.8 upbm affinity estimate (log intensity, higher = more binding, comparable within an allelic series).
Still for that read-out and setting: the same measure for AAGCACTT: 11.8 upbm affinity estimate (log intensity, higher = more binding, comparable within an allelic series).
Same read-out and setting: under AAGTGGAT stands 11.8 upbm affinity estimate (log intensity, higher = more binding, comparable within an allelic series); under AAGTGGAG, 11.7 upbm affinity estimate (log intensity, higher = more binding, comparable within an allelic series); under AAGTGGTA, 11.9 upbm affinity estimate (log intensity, higher = more binding, comparable within an allelic series).
Turning to ACCACTTG, the binding signal was 11.8 upbm affinity estimate (log intensity, higher = more binding, comparable within an allelic series).
As for CCACTTAG, the binding signal was 12.2 upbm affinity estimate (log intensity, higher = more binding, comparable within an allelic series).
As for GGCACTTA, the binding signal was 12.1 upbm affinity estimate (log intensity, higher = more binding, comparable within an allelic series).
Take ACTTAAGT: the binding signal is 11.8 upbm affinity estimate (log intensity, higher = more binding, comparable within an allelic series).
The same measure, in the same setting: under CCACTTAC stands 12.2 upbm affinity estimate (log intensity, higher = more binding, comparable within an allelic series); under CACTTAAC, 11.8 upbm affinity estimate (log intensity, higher = more binding, comparable within an allelic series); under AAGTACCC, 11.7 upbm affinity estimate (log intensity, higher = more binding, comparable within an allelic series).
For the sequence TAAGTGTA, the binding signal was 11.7 upbm affinity estimate (log intensity, higher = more binding, comparable within an allelic series).
Regarding GCACTTCA, the binding signal is 11.7 upbm affinity estimate (log intensity, higher = more binding, comparable within an allelic series).
Still for that read-out and setting: the same measure for AACACTTA: 11.8 upbm affinity estimate (log intensity, higher = more binding, comparable within an allelic series); for CACTTATG: 12.2 upbm affinity estimate (log intensity, higher = more binding, comparable within an allelic series).
As for GTACTTGA, the binding signal was 12.1 upbm affinity estimate (log intensity, higher = more binding, comparable within an allelic series).
CACTTAAG: the binding signal was 12.2 upbm affinity estimate (log intensity, higher = more binding, comparable within an allelic series).

For a further assay, the target named is T3, NKX2-6 (Homo sapiens, UniProt A6NCS4 118-204).
T3 sequence: T2 sequence with C33R
Nature of the assay: PBM; 200 nM protein, PBS. The conditions noted are these: dsDNA, one strand shown.
As to AAGTACTC, the binding signal was 13.6 upbm affinity estimate (log intensity, higher = more binding, comparable within an allelic series).
As for CACTTGAC, the binding signal is 13.7 upbm affinity estimate (log intensity, higher = more binding, comparable within an allelic series).
For the sequence ATTAAGTG, the binding signal was 13.7 upbm affinity estimate (log intensity, higher = more binding, comparable within an allelic series).
Still for that read-out and setting: under AGCACTTA stands 13.7 upbm affinity estimate (log intensity, higher = more binding, comparable within an allelic series).
For the sequence ACACTTAA, the binding signal is 13.8 upbm affinity estimate (log intensity, higher = more binding, comparable within an allelic series).
For the sequence AGTACTTA, the binding signal was 13.8 upbm affinity estimate (log intensity, higher = more binding, comparable within an allelic series).
The same measure, in the same setting: the same measure for CACTTAAA: 13.8 upbm affinity estimate (log intensity, higher = more binding, comparable within an allelic series); for CAAGTGGC: 13.4 upbm affinity estimate (log intensity, higher = more binding, comparable within an allelic series).
Take GTACTTCA: the binding signal is 13.4 upbm affinity estimate (log intensity, higher = more binding, comparable within an allelic series).
The same measure, in the same setting: under CTCAAGTA stands 13.6 upbm affinity estimate (log intensity, higher = more binding, comparable within an allelic series); under AGTACTTG, 13.5 upbm affinity estimate (log intensity, higher = more binding, comparable within an allelic series); under ACAAGTGG, 13.7 upbm affinity estimate (log intensity, higher = more binding, comparable within an allelic series).
On the same count and under the same terms, under CCACTTAA stands 14.1 upbm affinity estimate (log intensity, higher = more binding, comparable within an allelic series).
With ATAAGTGG, the binding signal is 13.9 upbm affinity estimate (log intensity, higher = more binding, comparable within an allelic series).
Turning to AACCACTT, the binding signal is 13.7 upbm affinity estimate (log intensity, higher = more binding, comparable within an allelic series).
Turning to CCACTTGA, the binding signal is 13.9 upbm affinity estimate (log intensity, higher = more binding, comparable within an allelic series).
On the same count and under the same terms, under CACTTATC stands 13.8 upbm affinity estimate (log intensity, higher = more binding, comparable within an allelic series); under AAGTACTT, 13.8 upbm affinity estimate (log intensity, higher = more binding, comparable within an allelic series); under ACACTTGA, 13.9 upbm affinity estimate (log intensity, higher = more binding, comparable within an allelic series).
Regarding CCCACTTA, the binding signal was 13.7 upbm affinity estimate (log intensity, higher = more binding, comparable within an allelic series).
As for CCACTCAA, the binding signal was 13.4 upbm affinity estimate (log intensity, higher = more binding, comparable within an allelic series).
GGTACTTA: the binding signal is 13.8 upbm affinity estimate (log intensity, higher = more binding, comparable within an allelic series).
For AAGTGGCT, the binding signal was 13.4 upbm affinity estimate (log intensity, higher = more binding, comparable within an allelic series).
Take AAGCACTT: the binding signal was 13.5 upbm affinity estimate (log intensity, higher = more binding, comparable within an allelic series).
Consider AAGTGGAT, for which the binding signal is 13.3 upbm affinity estimate (log intensity, higher = more binding, comparable within an allelic series).
AAGTGGAG: the binding signal was 13.3 upbm affinity estimate (log intensity, higher = more binding, comparable within an allelic series).
The same measure, in the same setting: the same measure for AAGTGGTA: 13.4 upbm affinity estimate (log intensity, higher = more binding, comparable within an allelic series); for ACCACTTG: 13.5 upbm affinity estimate (log intensity, higher = more binding, comparable within an allelic series); for CCACTTAG: 14 upbm affinity estimate (log intensity, higher = more binding, comparable within an allelic series).
On to GGCACTTA, for which the binding signal is 13.8 upbm affinity estimate (log intensity, higher = more binding, comparable within an allelic series).
Turning to ACTTAAGT, the binding signal was 13.7 upbm affinity estimate (log intensity, higher = more binding, comparable within an allelic series).
Consider CCACTTAC, for which the binding signal was 13.7 upbm affinity estimate (log intensity, higher = more binding, comparable within an allelic series).
As to CACTTAAC, the binding signal is 13.7 upbm affinity estimate (log intensity, higher = more binding, comparable within an allelic series).
Consider AAGTACCC, for which the binding signal was 13.4 upbm affinity estimate (log intensity, higher = more binding, comparable within an allelic series).
Turning to TAAGTGTA, the binding signal is 13.4 upbm affinity estimate (log intensity, higher = more binding, comparable within an allelic series).
Regarding GCACTTCA, the binding signal is 13.3 upbm affinity estimate (log intensity, higher = more binding, comparable within an allelic series).
As to AACACTTA, the binding signal was 13.6 upbm affinity estimate (log intensity, higher = more binding, comparable within an allelic series).
With CACTTATG, the binding signal was 13.8 upbm affinity estimate (log intensity, higher = more binding, comparable within an allelic series).
In the case of GTACTTGA, the binding signal was 13.7 upbm affinity estimate (log intensity, higher = more binding, comparable within an allelic series).
Still for that read-out and setting: under CACTTAAG stands 14 upbm affinity estimate (log intensity, higher = more binding, comparable within an allelic series).
